Pf growth 96h – inhibits malaria parasite growth, 96 h; Potency, µM (highest dose often 28.7 µM), for the others: at the top dose activity change, negative = inhibition, hits mostly inhibitors; 320,000 tested, 6.9% active; P. falciparum luciferase reporter growth, 96 h; AID 504834; further: potency means the concentration at half of the fitted maximal effect; on the % scale 0 is the no-effect control and ±100 the full control effect
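Delayed-death screen, second-generation endpoint: infected erythrocytes, 2% hematocrit, 0.05% parasitemia final; 96 hours at 37 C, 5% CO2; luciferase detection reagent; luminescence decrease equals reduced growth.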
Cycloheximide cs – counter-screen hit for Shiga toxin inhibitors, cycloheximide. 300,000 tested, 12% active. AID 2314. cell reporter, cycloheximide protein synthesis inhibition counterscreen. max response, %; in the data active means max response mostly above about 13%, no sharp cut-off; inactive means mostly below about 14%; further: read at 38.3 µM for the half of the compounds with a filed dose; 0% is about no effect
HCV inhibitor – HCV inhibition | Huh7.5.1 HCVcc-Cre infection, luciferase reporter, 44 h | Potency, µM (doses to about 41.8 µM), inactives show top-dose activity change, negative = inhibition, hits mostly inhibitors | 340,000 tested, 3.4% active | AID 651820; further: potency means the concentration at half of the fitted maximal effect; on the % scale 0 is the no-effect control and ±100 the full control effect
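Luciferase read-out (15 sec integration) after a 15 min room-temperature substrate step quantifies HCVcc-Cre infection. Cells, 1,000 per well, had compound added 4 h post-plating, then virus at ~0.5 moi, and were cultured 44 h.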
Pf growth 48h – P. falciparum growth inhibition at 48 hours (one generation). P. falciparum luciferase growth in erythrocytes, 48 h. Potency, µM (doses to about 28.7 µM), without a hit: at the top dose activity change, negative = inhibition, actives largely listed as inhibitors. 310,000 tested, 5.9% active; further: potency means the concentration at half of the fitted maximal effect; on the % scale 0 is the no-effect control and ±100 the full control effect
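Luciferase-expressing parasites in RBCs, 2% Hct / 0.1% parasitemia final; RPMI 1640 + 0.5% Albumax; 37 C, 5% CO2, one generation; luminescence read-out, lower signal = inhibition.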
Shiga inhibitor – blocks Shiga toxin action in Vero cells. Vero cells, Shiga toxin protein synthesis inhibition reporter. inhibition, % at 38.7 µM. 290,000 tested, 9.2% active. AID 2315; in the data active means inhibition mostly above about 28%, no sharp cut-off; inactive means mostly below about 43%; further: 0% is about no effect
AMA1 RON2 block – inhibitors of Plasmodium falciparum AMA1-RON2 interaction | Potency, µM (series often up to 58.2 µM), for the others: at the top dose activity change, negative = inhibition, actives largely listed as inhibitors | AID 720542 | 360,000 tested, 0.2% active | AlphaScreen AMA1-biotinylated RON2 peptide binding;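 further: potency means the concentration at half of the fitted maximal effect; 0% = vehicle wells and -100% = peptide control; nearly all actives have a fitted effect of over 45% in size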
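AMA1 (3D7) with his tag at 25 nM final met compounds first, then biotinylated RON2 peptide at 25 nM; detection used donor plus acceptor beads, 10 µg/mL apiece, read by AlphaScreen after 30 min at room temperature.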
Active calls of the source: *; ? = inconclusive; . = no result shown; + = active, no number; [ ] = another dose, or the depositor's remark. An excerpt weighted towards active compounds, which were near 21% of everything screened. Unless noted, the call rests on the fitted dose curve; in most records, active means well fitted curve in the direction sought with a large enough effect; inconclusive means small, poorly fitted or top-dose-only effect, or another doubt; inactive means no such curve, though single readings can be large; an effect the other way counts as inactive or inconclusive.

SMILES	Pf growth 96h	Cycloheximide cs	HCV inhibitor	Pf growth 48h	Shiga inhibitor	AMA1 RON2 block
CCN(CC)C(=O)[C@H]1CC(CC(=O)NCCN2CCOCC2)C(=O)N2CCc3c([nH]c4ccccc34)[C@]12C (some centres undefined)	.	.	6%	.	.	-1%
Cc1ccc(S(=O)(=O)Nc2ccc3nc(N)sc3c2)cc1	.	-2	13µM*	-12%	-4	-6%
COc1ccc(C2N(Cc3ccccc3)CC(=O)N2/N=C(\C)c2ccccc2)cc1 (centres undefined)	-13%	24*	2%	10%	71*	-10%
O=C(O)c1ccc(C=C(c2nc3ccccc3s2)c2nc3ccccc3s2)cc1	-4%	8	5%	14%	-3	-10%
Cc1ccccc1S(=O)(=O)Oc1ccc2ccc(O)cc2c1	116%	32*	22µM*	56%	.	-3%
O=C(NCCSc1ccccc1)c1ccc(Br)cc1	?	48*	-13%	221%	81*	32%
Brc1ccc(OCCOCCOc2cccc3cccnc23)cc1	.	.	15%	.	.	-1%
COCC(C)N1C(=O)Cc2c1nc(N)c1c(N)nc(N3CCN(c4ccccc4F)CC3)c(C#N)c21 (centres undefined)	1.3µM*	6	?	5.9µM*	-3	50%
OC(c1ccc(CN2CCCCC2)cc1)c1ncc(-c2ccccc2F)[nH]1 (centres undefined)	.	.	.	.	.	-11%
OC[C@@H]1CN(Cc2ccco2)C[C@H](n2cnc3c(Nc4ccccc4)ncnc32)O1	.	.	.	.	.	0%
CC(C)OC(=O)CSc1nnc(-c2ccc(O)cc2)n1Cc1ccccc1	4%[5.75 µM]	-2	2%	?	12	-17%
c1ccc(N(c2ccccc2)c2nc(N3CCCC3)nc(-n3ccnc3)n2)cc1	?	16	?	5.9µM*	4	-3%
CCN(CCn1cccn1)C(=O)c1cc(COc2cc(C)ccc2C)on1	?	62*	.	-6%	168*	0%
Cc1ccc(C)c(S(=O)(=O)c2c[nH]c(=S)[nH]c2=O)c1	69%	-3	10%	-2%	-5	69%
C/C(=N/O)c1cc(C(C)(C)C)c(O)c(C(C)(C)C)c1	.	-3	?	.	-10	-10%
COc1cccc(CNC(=O)C2CCCN(C(=O)c3ccc(Cl)cc3)C2)c1 (centres undefined)	?	.	-11%	?	.	-3%
COc1ccc(NC(=O)Cn2c(=O)n(-c3ccc(CC(=O)NCc4ccco4)cc3)c(=O)c3ccccc32)cc1	15%	1	?	19%	10	3%
O=C(N/N=C/c1cc2c(cc1[N+](=O)[O-])OCO2)c1ccc2c(c1)OCO2	-29%	2	-25%	18%	13	17%
COc1ccc(NC(=O)Cc2ccc(Cl)cc2)cc1NC(=O)c1ccco1	28%	-4	10µM*	.	4	-2%
CCOc1ccc2nc(NC(=O)NC3CCCCC3)sc2c1	16%	1	?	?	-10	5%
CCCCc1c(C)nn(-c2nnc3c4ccccc4n(C)c3n2)c1C	-28%	21*	?	-15%	49*	?
COc1ccc(N=C2SCC(=O)N2CCc2ccc(OC)c(OC)c2)cc1	?	-4	?	?	-9	-7%
CCOC(=O)[C@H]1[C@H]2COc3ccc(OC)cc3[C@@H]2N2C(=O)c3cc(C)ccc3NC(=O)[C@@]12C	?	.	-17%	?	.	-4%
CC1(C)Cc2nc(NC3CCCCC3)c(C#N)cc2CO1	15%	14	-18%	9.3µM*	-11	-9%
Fc1cc2[nH]c(=S)[nH]c2c(Br)c1N1CCSCC1	?	9.2*	-2%	-4%	47	98%
SMILES	Pf growth 96h	Cycloheximide cs	HCV inhibitor	Pf growth 48h	Shiga inhibitor	AMA1 RON2 block
Cc1ccc(S(=O)(=O)N(CC(=O)N2CCc3ccccc3C2)c2ccc(Cl)c(Cl)c2)cc1	?	-2	-7%	10µM*	-12	3%
CCCN(CC(=O)Nc1ccc(C(N)=O)cc1)CC(=O)Nc1ccc(F)c(F)c1F	-12%	-3	-2%	-46%	2	100%
Cc1ccc(COc2ccc(Br)cc2/C=N/O)cc1	399%	31*	?	189%	58	11%
COc1ccc(-c2csc(NC(=O)Cc3cc(OC)c(OC)c(OC)c3)n2)cc1OC	12µM*	-3	?	?	-6	-16%
CCCn1c(SCC(=O)NC2CCCC2)nnc1-c1cccnc1	-64%	-6	-10%	8%	-9	-10%
COc1ccc2[nH]c3c(c2c1)CCN1C(=O)C(CC(=O)NCC24CC5CC(CC(C5)C2)C4)C[C@H](C(=O)N2CCCCC2)[C@@]31C (some centres undefined)	.	.	25µM*	.	.	-4%
COCCNc1oc(COc2cccc(C)c2)nc1C#N	-3%	19*	?	36%	+	19%

Screening data from PubChem BioAssay.
